# According to PubChem BioAssay AID902 (National Center for Advancing Translational Sciences (NCATS), 2007):
# The campaign covered roughly 130,000 compounds. About 1,900 (1.5%) were called active. Another 5% or so got no clear call; they are omitted. The call rests on the fitted dose curve; in most records, active means well fitted cell-killing curve with a large enough effect; inconclusive means small, poorly fitted or top-dose-only effect; inactive means no such curve, though single readings can be large or run the other way. The full list was thinned out, with actives kept by preference.
# Assay: qHTS Screen for Compounds that Selectively Target Cancer Cells with p53 Mutations: Cytotoxicity of p53ts Cells at the Nonpermissive Temperature; further: nearly all actives have a fitted effect of over 55% in size
# Conditions: H1299-p53A138V viability at 39C, ATP luminescence, 24 h; series mostly up to 46.1 µM; activity change, negative = cell killing: at the top concentration
# Description: NIH Chemical Genomics Center [NCGC] NIH Molecular Libraries Screening Centers Network [MLSCN] MLSCN Grant: 1 X01 MH079844-01 Assay Submitter (PI): Dr. SUN, YI, University of Michigan NCGC Assay Overview: Synthetic Lethal Screen for Compounds to Kill Cancer Cells with p53 Mutation. Tumor suppressor gene p53 serves as a major cellular barrier against tumorigenesis. […] The goal of this screening is to identify small molecule probes that selectively kill cancer cells with mutations in p53. This screening was carried out using two lines of H1299 lung cancer cells. The H1299-p53 A138V line express a temperature sensitive p53 mutant (p53ts) in which the mutant p53 protein (A138V) is in the mutant confirmation when grown at 39C (the nonpermissive temperature) and in the wild type conformation when grown at 32C (the permissive temperature). A H1299-neo line (p53 null) grown at both 39C and 32C were used as counter-screens to filter out false positive associated with temperature shifting. The small molecular compounds that selectively target mutant p53-containing cancer cells were selected as candidate probes for further study. A cytotoxicity assay based on the measurement of ATP contents in cells was used in this screen. Concentration-responses of all the compounds in the library collection were determined in qHTS using the cell lines and temperature conditions as above.
# NCGC Assay Protocol Summary: Both the H1299-p53A138V and H1299-neo cell lines were provided by Dr.Yi Sun, a PI at the University Michigan. The cells were maintained and cultured at 37C. The resuspended frozen cells were used to plate the cells in the 1536-well assay plates at a density of 600 cells per well in 5 ul medium. The assay plates with the cells were incubated at 37C for 16 to 30 hours before the experiments. The library compounds in DMSO solution were added to the cells in assay plates and incubated 24 hours at 39C (for mutant p53 conformation) or 32C (for normal p53 conformation as control). An ATP_lite assay kit (PerkinElmer) was used to determine the cell viability. Tomaxifen (100uM) was used as the positive control for cell killing. Data were normalized to the controls for basal activity (DMSO only) and 100% killing (100uM tamoxifen). AC50 values were determined from concentration-response data modeled with the standard Hill equation. P53 assay protocol: 1. Reagent; 5 uL H1299-p53A138V or H1299-neo cell cells/well 2. Time; overnight; 37C incubation 3. Compounds; 23 nL; 5.9 nM to 46 uM 4. Controls; 23 nL; Tamoxifen 100 uM 5. Time; 24 hr; 39C incubation 6. Reagent; 3 uL; ATP_Lite reagent 7. Time; 20 min; Room Temperature 8. Detection; Luminescence; Viewlux plate reader Keywords: p53, synthetic lethal, cancer, cell viability, cytotoxicity, H1299 cell line, luminescence, MLSMR, MLSCN, NIH Roadmap, qHTS, NCGC
# On the % scale 0 is the no-effect control and ±100 the full control effect; potency means the concentration at half of the fitted maximal effect.
Compound,"activity change, negative = cell killing",Potency
Oc1c(C(c2ccccc2Cl)N2CCOCC2)sc2nc(-c3ccco3)nn12 (centres undefined),-14% (inactive),
Cc1ccc(NC(=O)Cn2c(=O)n(-c3ccccc3)c(=O)c3c4c(sc32)CCCC4)cc1,,12.6 µM (active)
COc1ccc(-c2nc(-c3ccccc3)no2)c(OC)c1,,6.31 µM (active)
CCCS(=O)(=O)c1ncc(Cl)c(C(=O)Nc2scc(-c3ccccc3)c2C(=O)OCC)n1,,7.94 µM (active)
COc1ccc(CNC(=O)c2cc3c(-c4ccccc4F)nn(C)c3s2)c(OC)c1,14.9% (inactive),
COc1ccc(N2C(=O)CS(=O)(=O)C23C(=O)N(Cc2ccc(C)cc2)c2ccccc23)cc1Cl (centres undefined),21% (inactive),
Cc1ccc(F)cc1NC(=O)c1cccc(N(C)C)c1,-15.6% (inactive),
CCOc1cccc(NC(=O)CSc2ncc(-c3ccc(Cl)cc3)[nH]2)c1,,20 µM (active)
Cc1ccc(O)c(NC(=O)CCS(=O)(=O)c2nc(-c3ccc4c(c3)OCO4)cc(C(F)(F)F)n2)c1,,3.16 µM (active)
CSc1oc(-c2cccs2)nc1S(=O)(=O)c1ccc(Br)cc1,17.8% (inactive),
CCc1nn(CC(=O)Nc2cc(C)cc(C)c2)c(=O)c2cc3sccc3n12,-9.46% (inactive),
COc1ccc(-c2nc(S(=O)(=O)c3ccccc3)c(N3CCCCC3)o2)cc1,12.8% (inactive),
COc1ccc(CNC(=O)CSc2n[nH]c(-c3ccc(F)cc3)n2)cc1,-5.34% (inactive),
CCOc1ccc(-n2c(C)nc3c(cnn3-c3ccc(C)cc3)c2=O)cc1,6.42% (inactive),
CN(C)S(=O)(=O)c1ccc(C(=O)N(Cc2cccnc2)c2nc3c(F)cc(F)cc3s2)cc1,-14.5% (inactive),
CCc1cnc2c(c1SCC(=O)c1ccccc1)c(=O)n(C)c(=O)n2C,23.2% (inactive),
CCCCCn1c(=O)[nH]c2cc(C(=O)Nc3ccc(F)cc3)ccc2c1=O,4.84% (inactive),
CCC(C)NC(=O)Cn1c(=O)n(-c2ccc(Cl)cc2)c(=O)c2c3c(sc21)CCCC3 (centres undefined),-4.46% (inactive),
Cn1c(=O)c2sccc2n2c(CCC(=O)NCc3ccccc3Cl)nnc12,-15.6% (inactive),
c1ccc(-c2nc(NCc3ccco3)c3ccccc3n2)cc1,-12.3% (inactive),
COc1ccc(-n2cnc3cc(C(=O)NC4CCCC4)ccc32)cc1,14% (inactive),
O=C(c1cc(-c2ccc(F)cc2)on1)N1CCN(c2ccc(F)cc2)CC1,9.22% (inactive),
COc1ccccc1C1C(C(=O)N2CCCCC2)=C(C)Nc2nc3ccccc3n21 (centres undefined),-9.81% (inactive),
Cc1ccc(CNC(=O)CN2CCN(Cc3ccc(Cl)cc3)C2=O)cc1,-8.84% (inactive),
CCOc1ccc(NC(=O)c2c(NCc3cccc(OC)c3OC)sc3c2CCC3)cc1,27.5% (inactive),
Cc1ccccc1-c1nc(CS(=O)(=O)CC(=O)Nc2cc(Cl)cc(Cl)c2)c(C)o1,,20 µM (active)

Compound,"activity change, negative = cell killing",Potency
CCOc1ccc(Nc2c(S(=O)(=O)c3ccccc3)cnc3ccccc23)cc1,-6.31% (inactive),
COC(=O)c1ccc2c(=O)n(CC3CCCO3)c(=S)[nH]c2c1 (centres undefined),9.84% (inactive),
Cc1nn2c(=O)cc(COC(=O)c3ccccc3NC(=O)COc3ccccc3C)nc2s1,-9.66% (inactive),
CC(C)(C)c1ccc(C(=O)N2CCC(c3nc(-c4ccc(S(=O)(=O)N5CCCC5)cc4)no3)CC2)cc1,-24.5% (inactive),
COc1ccc(-c2cc3ccc(OCc4nn[nH]n4)cc3oc2=O)cc1,,12.6 µM (active)
CCC(=O)N1CCc2cc(S(=O)(=O)NCCC(=O)Nc3cccc(C)c3C)ccc21,-12.6% (inactive),
O=C(Cc1ccccc1)Nc1sc2c(c1C(=O)Nc1ccc(Br)cc1)CCC2,14.3% (inactive),
COc1ccc(NC(=O)CN2CCCN(Cc3ccccc3)S2(=O)=O)cc1,-4.26% (inactive),
CCOc1ccc(C(=O)/C=C/c2cn(CC(O)CN3CCCCCC3)c3ccccc23)cc1 (centres undefined),,10 µM (active)
Cc1ccc(-c2nc(S(=O)(=O)c3ccc(C)cc3)c(N3CCCCCC3)o2)cc1,6.8% (inactive),
Cc1nn2c3ccccc3nc2n(C)c1=O,0.337% (inactive),
Cc1cccc(N2CCN(C(=O)c3ccc4c(c3)CCN4S(=O)(=O)c3ccccc3)CC2)c1C,-24.6% (inactive),
Cc1ccc(Nc2c(-c3ccc(C)s3)nc3ccccn23)cc1,1.41% (inactive),
Cc1c(NC(=O)C(C)(C)C)cccc1-c1nc2ccccc2s1,,15.8 µM (active)
CC(C)S(=O)(=O)c1oc(-c2ccc(F)cc2)nc1S(=O)(=O)c1ccc(F)cc1,,3.16 µM (active)
COc1cc(CNCCSc2nnnn2C)ccc1OCc1c(F)cccc1Cl,-22.3% (inactive),
CCC(CC)c1nnc(NS(=O)(=O)Cc2ccccc2)s1,2.97% (inactive),
CCOc1ccc(NC(=O)c2c(NC(=O)Cc3ccccc3)sc3c2CCCCC3)cc1,,10 µM (active)
O=C(NCC(c1cccnc1)N1CCc2ccccc21)c1cccc(C(F)(F)F)c1 (centres undefined),-29.6% (inactive),
COc1ccc(N2CCN(C3=NS(=O)(=O)C(c4cccc(Br)c4)=C3C)CC2)cc1,-1.65% (inactive),
CCSc1ncc(Cl)c(C(=O)Nc2cc(C)ccc2C)n1,-3.08% (inactive),
CCc1nn(CC(=O)Nc2cccc(C)c2C)c(=O)c2cc3sccc3n12,9.89% (inactive),
Cc1cccc(C(=O)NCCc2nc3ccccc3n2Cc2ccccc2Cl)c1,-12.8% (inactive),
Cc1ccc(NC(=O)c2cccc(N(C)C)c2)cc1NC(=O)c1ccc(O)cc1,,7.94 µM (active)
Cc1ccc2c(=O)c(C(=O)c3cccc(Cl)c3)cn(CC(=O)NCc3ccccc3)c2n1,23.8% (inactive),
COc1ccccc1N1CCN(Cc2nnnn2CCc2ccccc2)CC1,6.43% (inactive),

Compound,"activity change, negative = cell killing",Potency
O=C(NC1CC(=O)N(c2ccccc2)C1)c1ccco1 (centres undefined),-7.23% (inactive),
CCc1ccc(-n2nnc(-c3nc(-c4ccccc4)no3)c2C)cc1,-4.05% (inactive),
O=C(Nc1cccnc1)c1noc2c1CCCCC2,,12.6 µM (active)
COc1ccc(OCC(=O)Nc2cccc(C(=O)OCc3cc(=O)n4nc(C)sc4n3)c2)cc1,-9.88% (inactive),
CCCCc1nn2c(=O)cc(COC(=O)c3ccc(NC(=O)c4ccccc4C)cc3)nc2s1,-22% (inactive),
Oc1c(C(c2ccccn2)N2CCOCC2)ccc2cccnc12 (centres undefined),,12.6 µM (active)
COc1ccc(-c2noc(CSc3nnc(-c4ccccc4)n3-c3ccc(F)cc3)n2)c(OC)c1,-12.5% (inactive),
N#Cc1cccc(-c2ccc3ncnc(NCc4cccs4)c3c2)c1,,12.6 µM (active)
Cc1ccc(C)c(S(=O)(=O)c2nnn3c2nc(N2CCOCC2)c2sccc23)c1,-8.81% (inactive),
CC(NC(=O)c1cc(Sc2ccc(F)cc2F)nc2ccccc12)c1ccccc1 (centres undefined),-22.5% (inactive),
COC(=O)Cc1cc(=O)n(-c2nc3ccccc3s2)[nH]1,-2.65% (inactive),
COC(=O)c1ccc(-c2nc3cc(NC(C)=O)ccc3o2)cc1,-4.16% (inactive),
CC(C)c1ccc(C2CC(=O)N3CN(C4CCCCC4)CSC3=C2C#N)cc1 (centres undefined),6.4% (inactive),
CCCCOc1ccc(C(=O)Nc2cccc(-c3nc4ccccc4o3)c2C)cc1,35.1% (inactive),
O=C(NCc1ccccc1)c1cc(-c2cccc(Cl)c2)on1,18% (inactive),
COc1ccc(CCNC(=O)c2cc(-c3ccc4c(c3)OCO4)on2)cc1OC,-2.99% (inactive),
COc1ccc(CCN2C(=O)c3oc4cc(C)cc(C)c4c(=O)c3C2c2ccccc2F)cc1OC (centres undefined),-6.84% (inactive),
O=C(c1cccc(C(=O)N2CCc3ccccc32)n1)N1CCc2ccccc21,1.43% (inactive),
CCOc1ccc(-c2nnc(-c3ccco3)o2)cc1,,12.6 µM (active)
N#C/C(=C(/O)COC(=O)COc1ccc(Cl)cc1)c1nc2ccccc2[nH]1,,20 µM (active)
Cc1nc2ccn(Cc3cccs3)c(=O)c2cc1C(=O)NCc1ccc(Cl)cc1,-19% (inactive),
Cc1c(C(=O)N2CC(C)OC(C)C2)sc2nc(-c3ccccc3)cn12 (centres undefined),-12.2% (inactive),
COc1ccc2cc(CNc3ccc(OC)c(OC)c3)c(=O)n(CC(=O)Nc3ccccc3F)c2c1,3.23% (inactive),
CCOc1ccc(CCNC(=O)c2ccc3c(c2)sc2nc(-c4ccc(F)cc4)cn23)cc1OCC,-30% (inactive),
O=C(CSc1nnc(-c2ccccc2F)o1)Nc1cccc(C(F)(F)F)c1,8.67% (inactive),
O=C(Nc1ccc(NC(=O)c2cccs2)cn1)c1ccco1,,10 µM (active)

Compound,"activity change, negative = cell killing",Potency
CCc1ccc(NC(=O)C2CCCN2S(=O)(=O)c2ccc3nc(-c4ccccc4)[nH]c3c2)cc1 (centres undefined),-17.1% (inactive),
CCOc1ccc(NC(=O)Cn2c(=O)n(CCCC(=O)NCc3ccc4c(c3)OCO4)c(=O)c3ccccc32)cc1,2.75% (inactive),
O=C(COc1ccccc1)NCCc1nc2ccccc2[nH]1,16.9% (inactive),
COc1ccccc1C(=O)Nc1c(C(=O)N(C)Cc2ccccc2)sc2nc(C)c(Cl)c(C)c12,12.2% (inactive),
O=C(Nc1c2c(nc3ccccc13)CCCC2)c1ccccc1Br,-2.5% (inactive),
Cc1ccc2nc(-c3ccc(O)cc3)c(Nc3ccc4c(c3)OCO4)n2c1,29.2% (inactive),
COc1ccccc1Nc1cc(C(=O)NCCCN(C)C2CCCCC2)c2ccccc2n1,,10 µM (active)
CCS(=O)(=O)c1ncc(N(Cc2ccc(F)cc2)Cc2ccco2)c(C(=O)Nc2cc(C)ccc2C)n1,-4.76% (inactive),
Cc1c(C(=O)NCc2ccccc2Br)oc2ccc3c(c12)C(=O)CC(C)(C)O3,,15.8 µM (active)
CC1=C(c2ccc(C)cc2)S(=O)(=O)NC1=NCCCN1CCN(c2cc(C)ccc2C)CC1,35.5% (inactive),
Cc1cccc2nc(-c3ccc(Cl)s3)c(Nc3ccc4c(c3)OCCO4)n12,-25.1% (inactive),
CCN(C(=O)c1sc2cc(OC)ccc2c1Cl)c1ccccc1,-4.72% (inactive),
Cc1nnc(C)n1/N=C/c1ccc(C(C)C)cc1,-10.4% (inactive),
Cc1cn(C)c(CC(=O)NCc2ccc(Cl)cc2)c1C(=O)O,-8.42% (inactive),
CCOC(=O)C1CCN(c2csc3ccc(C)cc3c2=O)CC1,-18.6% (inactive),
CCCCN(CC)CCCNC(=O)Cn1ncc2c([nH]c3ccc(C)cc32)c1=O,-6.44% (inactive),
CC1Cc2cc(S(=O)(=O)CCC(=O)Nc3ccc(F)c(Cl)c3)ccc2N1C(=O)C1CC1 (centres undefined),-11.4% (inactive),
O=C(CN1CCN(c2ccccn2)CC1)N1CCc2ccccc21,19.6% (inactive),
COc1ccc(C(=O)Nc2nonc2-c2ccc(OC)c(OC)c2)cc1Cl,-26.9% (inactive),
COC(=O)c1ccccc1NS(=O)(=O)c1ccc2c(c1)CCCN2C(C)=O,26.2% (inactive),
Cc1sc(C2C(C#N)=C(N)N(c3cccc(Cl)c3)C3=C2C(=O)CCC3)cc1CN1CCOCC1 (centres undefined),7.17% (inactive),
CCC(C)c1ccc2oc(-c3ccc(NC(=O)c4cc5ccccc5o4)cc3)nc2c1 (centres undefined),12.3% (inactive),
c1coc(-c2nc3nc4ccccc4n3nc2-c2ccco2)c1,-3.02% (inactive),
c1ccc(-c2noc(-c3cccs3)n2)nc1,,15.8 µM (active)
Cc1oc(C)c2c(=O)cc(-c3ccc4c(c3)OCO4)cc(OC(=O)c3ccc(Cl)cc3)c12,-0.429% (inactive),
O=C(/C=C/c1ccccc1)N1CCN(Cc2cc(=O)n3nc(-c4ccccc4F)sc3n2)CC1,-9.93% (inactive),
